From PubChem BioAssay come the findings set out here.

A number with no mark means an inactive call. No rule for the calls is given here.

Usually inhibition stands for the percentage by which the read-out fell short of the control.

The target of this experiment is Pantothenate synthetase (Mycobacterium tuberculosis (strain ATCC 25618 / H37Rv)) (UniProt P9WIL5). The experiment in a line: Recombinant Mtb pantothenate synthetase (PanC) inhibitors, coupled enzyme, confirmatory (AID 375).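 Also: 0% = full reaction with vehicle and 100% = no enzyme background.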 The note with it: coupled enzyme assay; at 10 µM, stronger effect = higher value.
Pantothenate synthetase (Mycobacterium tuberculosis (strain ATCC 25618 / H37Rv)), sequence (P9WIL5 whole entry, looked up): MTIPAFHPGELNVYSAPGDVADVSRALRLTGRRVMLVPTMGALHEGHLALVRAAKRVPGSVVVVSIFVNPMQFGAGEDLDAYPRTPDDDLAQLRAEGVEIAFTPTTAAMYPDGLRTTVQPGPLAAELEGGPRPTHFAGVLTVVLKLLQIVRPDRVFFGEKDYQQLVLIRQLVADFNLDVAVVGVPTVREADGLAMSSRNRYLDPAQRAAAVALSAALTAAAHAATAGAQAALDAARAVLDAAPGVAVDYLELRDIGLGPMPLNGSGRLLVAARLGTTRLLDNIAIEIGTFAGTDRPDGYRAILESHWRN
For `O=C(O)CC1SC(=Nc2cccc(C(F)(F)F)c2)NC1=O` (stereo not given), the inhibition is 0%.

For `Cc1ccc(OCC(=O)NCCN2CCCC2)cc1`, the inhibition is 0%.

As to `Cc1ccc(S(=O)(=O)N(C)c2ccc(OCC(=O)OCc3c(C)noc3C)cc2)cc1`, the inhibition is 0%.

In the case of `CCOC(=O)C1=C(C)NC(C)=C(C(=O)OC)C1c1cccc(Cl)c1Cl` (stereo not given), the inhibition is 4%.

With `CCOC(=O)c1ccccc1NC1CC(=O)N(c2ccccc2C)C1=O` (stereo not given), the inhibition is 0%.

As to `Cc1ccc2nc(CSc3nnc(-c4ccco4)n3-c3ccccc3)cc(=O)n2c1`, the inhibition is 4%.

For the compound `Cc1cc(C)n2nc(SCc3nc4ccccc4[nH]3)nc2n1`, the inhibition is 6%.

For `O=C(NCC(c1cccnc1)N1CCOCC1)c1ccco1` (stereo not given), the inhibition is 2%.

`CCN1CCN(c2ncc(C(=O)N3CCN(c4ccccc4OC)CC3)c3ccccc23)CC1`: the inhibition is 3%.

In the case of `CCCN(CCC)CCNS(=O)(=O)c1ccc2c(c1)oc(=O)n2C`, the inhibition was 2%.

For the compound `O=C(Nc1cccnc1N1CCOCC1)c1ccco1`, the inhibition was 10%.

As to `COc1ccc(-n2c(COc3cccc(C)c3)nnc2SCC(=O)NCc2ccco2)cc1`, the inhibition is 5%.

With `Fc1ccc(-c2nnc(CN3CCN(c4ncc(C(F)(F)F)cc4Cl)CC3)o2)cc1`, the inhibition is 0%.

As to `CC1(C(=O)NC2CCCCC2)CCC(=O)N1Cc1cccs1` (stereo not given), the inhibition is 0%.

Consider `O=C1CC(c2ccco2)CC(O)=C1C=NCCN1CCNCC1` (stereo not given), for which the inhibition is 0%.

Regarding `Cc1nnc(C)n1/N=C/c1cccc(Oc2ccccc2)c1`, the inhibition was 1%.

On to `Clc1c(CSc2nc3ccccc3o2)nc2sccn12`, for which the inhibition was 1%.

`O=C(c1ccco1)c1nnn(Cc2ccccc2)c1-c1ccccc1`: the inhibition was 1%.

`COc1ccccc1N1CCN(c2nc3ccccc3nc2C(C#N)C(=O)OC(C)C)CC1` (stereo not given): the inhibition is 1%.

`N=c1c(C(=O)NCc2ccc3c(c2)OCO3)cc2c(=O)n3ccccc3nc2n1Cc1cccnc1`: the inhibition was 2%.

As for `Cn1c(SCC(=O)N2CCOCC2)nnc1-c1cccc(NC(=O)c2ccccc2F)c1`, the inhibition is 0%.

In the case of `CCOc1ccc2nc(N3CCC(C(=O)N4CCN(C5CCCCC5)CC4)CC3)sc2c1`, the inhibition was 0%.

With `CCCN(CCC)C(=O)c1c(C)[nH]c(C(=O)OCC)c1C`, the inhibition was 0%.

Take `COc1cc2c(OC)cccc2cc1C(=O)O`: the inhibition was 0%.

With `Cc1cc(C(=O)COc2cccc3cccnc23)c(C)n1C`, the inhibition was 0%.

As to `CCOC(=O)Cn1nnnc1CN(Cc1ccc(OC)cc1)Cc1cc2cc(C)ccc2[nH]c1=O`, the inhibition is 1%.

With `Cc1ccnc(NC(=O)CCC(=O)N(CC(=O)NC(C)(C)C)C2CCCC2)c1`, the inhibition is 0%.

With `CC1(C)O[C@@H]2C[C@H]3[C@@H]4C[C@H](F)C5=CC(=O)CC[C@]5(C)[C@H]4[C@@H](O)C[C@]3(C)[C@]2(C(=O)CO)O1`, the inhibition is 7%.

For the compound `Cc1cc(S(=O)(=O)N(Cc2ccccc2)Cc2ccc(N(C)C)cc2)ccc1-n1cnnn1`, the inhibition is 0%.

On to `CCOC(=O)c1[nH]c(C)c(C(=O)Nc2ccc(C)c(Cl)c2)c1C`, for which the inhibition was 9%.

As to `COc1ccc(CC(=O)Nc2ccc(OC)c(NC(=O)c3ccco3)c2)cc1`, the inhibition is 7%.

For the compound `NC(=O)c1cccc2c1C(=O)N(C1CCCCC1)C2`, the inhibition was 0%.

On to `COc1cc2nc(N3CCN(C(=O)C4CCCO4)CC3)nc(N)c2cc1OC` (stereo not given), for which the inhibition was 0%.

In the case of `CCOc1cc(S(=O)(=O)NCc2ccc3c(c2)OCO3)ccc1F`, the inhibition was 2%.

Take `CCN(C1CCCCC1)S(=O)(=O)c1ccc(OC)c(C)c1`: the inhibition was 0%.

For `O=C(CSc1nc2ccccc2o1)N1CCN(c2ccc(Cl)cc2)CC1`, the inhibition is 0%.

With `COc1ccc(NC(=O)CSc2nc3c(c(=O)n2-c2ccccc2OC)SCC3)cc1`, the inhibition is 3%.

In the case of `Cn1c(=O)n(C)c2cc(CNc3ccc(N4CCOCC4)c(C(=O)O)c3)ccc21`, the inhibition was 11%.

`c1cncc(-c2nnc3sc(-c4ccco4)nn23)c1`: the inhibition was 0%.

As for `CCn1nnnc1NCc1cccn1C`, the inhibition is 5%.
